Compounds with a hit are over-represented: about 4.2% of the library has one in this group of screens.
uPA generation – qHTS for Inhibitors of Cell Surface uPA Generation; cell surface uPA generation assay, qHTS; Potency, µM (series often up to 38.3 µM), inactives show top-dose activity change, negative = inhibition, most hits filed as inhibitors; 330,000 compounds, 0.31% hits; AID 540303, 2011; active = well fitted inhibition curve with a large enough effect; inconclusive = small, poorly fitted or top-dose-only effect; inactive = no such curve, though single readings can be large or run the other way; tested in mouse RAW 264.7 cells; also: potency is read from the fitted curve at half-maximal effect; % is scaled to controls: 0 for no effect and ±100 for the full control effect; nearly all actives have a fitted effect of over 55% in size
Sfp inh – qHTS Assay for Inhibitors of Bacillus subtilis Sfp phosphopantetheinyl transferase (PPTase); 4'-phosphopantetheinyl transferase ffp (Bacillus subtilis), Q9F4F7; Biochemical Sfp PPTase activity, qHTS; Potency, µM, for inactives: largest response in the series, negative = inhibition, most hits filed as inhibitors; 310,000 compounds, 3.5% hits; AID 1490, 2009;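 also: the enzyme is Sfp with the accession as filed and its product quenches rhodamine fluorescence; potency is read from the fitted curve at half-maximal effect; 0% = enzyme reaction without inhibitor and -100% = no enzyme wells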
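Fluorescence-quenching assay with 15 nM Sfp, 5 uM rhodamine-CoA and 12.5 uM BHQ-2-labelled ybbR peptide in pH 7.6 Hepes/MgCl2 buffer. Enzyme was pre-incubated with compound for 15 min at room temperature. Rate was taken from the 30-min fluorescence change (525/598 nm).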
ClpP mod – qHTS Assay for Activators of ClpP; ATP-dependent Clp protease proteolytic subunit (Bacillus subtilis (strain 168)), P80244; purified B. subtilis ClpP, FRET peptide cleavage, 20 min; Potency, µM (series often up to 57.5 µM), for the others: at the highest dose activity change, negative = active; 340,000 compounds, 1.9% hits; active = well fitted falling curve with a large enough effect; inconclusive = small, poorly fitted or top-dose-only effect; inactive = no such curve, though single readings can be large or run the other way; also: potency is read from the fitted curve at half-maximal effect; the source files actives as falling curves though it sought activators and does not explain the sign; nearly all actives have a fitted effect of over 65% in size
Target sequence (P80244 whole entry, looked up): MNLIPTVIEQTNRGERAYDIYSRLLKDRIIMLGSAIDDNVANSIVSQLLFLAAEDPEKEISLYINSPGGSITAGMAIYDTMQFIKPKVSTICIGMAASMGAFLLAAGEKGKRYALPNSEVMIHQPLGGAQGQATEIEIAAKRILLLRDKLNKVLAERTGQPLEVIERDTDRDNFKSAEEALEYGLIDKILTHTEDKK
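Purified B. subtilis ClpP, 10 microg/mL final in Tris/HCl pH8 with KCl, BSA, glycerol and Tween-20, cleaved an Abz/nitrotyrosine-quenched decapeptide. Fluorescence (ex 320, em 430) was read at 0 and 20 min at room temperature. Delta was normalized to 5.8 microM ADEP and DMSO/no-enzyme controls.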
TCR act – Activators of T cell receptors: qHTS campaign. Potency, µM (doses to about 9.22 µM), without a hit: top-dose activation of IL-2 secretion, most hits filed as activators. AID 504894, 2011. primary human leukocytes, anti-CD3, IL-2 HTRF, 48 h. 330,000 tested, under 10 active; also: % of control where 0% means no effect
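HTRF read-out of IL-2 secretion: europium cryptate donor excited at 320nm, d2 acceptor emission at 665nm. Cells were primary human leukocytes incubated 48 hr with compounds and a-CD3 beads, supplying TCR signal only.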
* hit, by the source's call; ? = inconclusive; . = no result shown; [ ] = dose if it differs, or a comment. Unless noted, calls follow the shape of the dose curve; as a rule, active = well fitted curve in the direction sought with a large enough effect; inconclusive = small, poorly fitted or top-dose-only effect, or another doubt; inactive = no such curve, though single readings can be large; an effect the other way counts as inactive or inconclusive.

SMILES	uPA generation	Sfp inh	ClpP mod	TCR act
O=C1NCCc2c1[nH]c1ccccc21	-4%	3%	25µM*	-6%
Cc1cccc2nc(COc3ccc(-c4ccccc4)cc3)cn12	.	45µM*	.	.
CCCN1CCc2[nH]c(=S)[nH]c(=O)c2C1	6%	50µM*	-8%	0%[46.1 µM]
CCN(CC)C(=O)CC(c1ccc(F)cc1)c1ccc(OC(C)C)cc1 (stereo not drawn)	.	2%	.	1%[46.1 µM]
Nc1ccc(Sc2cnn(-c3ccccc3)c(=O)c2Cl)cc1	-3%	8%	20µM*	-5%
CC(C)(C)c1nnc(N/N=C/c2ccccc2O)n(N)c1=O	-9%	-3%	1%	-1%[46.1 µM]
COc1ccc(OCc2nnc3n2N=C(c2ccc(OC)cc2)CS3)cc1	-20%	11%	2%	-1%
COc1ccc(C(=O)NC2CCCCCC2)cc1S(=O)(=O)N1CCOCC1	-29%	20%	25µM*	2%
Cc1nc2ccccc2nc1/C=C/c1ccc(N(C)C)cc1	.	.	1%	.
O=C(Nc1ccc(C2=NCCN2)cc1)c1ccc(Cl)c(C(=O)Nc2ccc(C3=NCCN3)cc2)c1	.	3%	.	.
COC(=O)c1ccccc1NC(=O)CN1C(=O)c2ccccc2C1=O	-6%	.	5%	-1%
CCOc1cccc(C(=O)N(Cc2ccc(C)o2)C2CCS(=O)(=O)C2)c1 (stereo not drawn)	.	.	1%	.
COc1ccc(Cl)cc1NC(=O)CCc1c(C)nc2c(c1C)c(=O)n(C)c(=O)n2C	.	.	0%	.
CCc1nnc2sc(-c3ccc(NC(=O)c4ccc5c(c4)OCCO5)cc3)nn12	3%	10%	28µM*	3%
Cc1ccc2cc(CN(C(=O)c3ccco3)c3cccc(C)c3C)c(=O)[nH]c2c1	-2%	32µM*	.	-10%
CCOC(=O)COc1ccc(/C=C/[N+](=O)[O-])c(OCC(=O)OCC)c1	.	-30%	-2%	0%
CC(C(=O)NC1C(=O)N2C(C(=O)O)=C(CSc3nnnn3C)CSC12)n1cc(Cl)cn1 (stereo not drawn)	2%	40µM*	.	0%
O=C(NCc1ccccc1)C12CC3CC(CC(Cl)(C3)C1)C2	3%	18%	32µM*	3%
COc1ccc(-c2nc3ccccn3c2Nc2ccccc2C)cc1	.	.	4%	.
CCC1(C)Cc2ccccc2-c2nc3n(c(=O)c21)CCS3 (stereo not drawn)	-21%	4%	?	-11%[46.1 µM]
CCCOc1cc(C)nc(-c2ccccc2O)n1	6%	-4%	1%	-3%
N#Cc1c(NC(=O)CCC(=O)O)sc2c1CCCC2	-3%	0%	-2%	1%
CC(C)(C)OC(=O)[C@H](Cc1ccccc1)NC(=O)c1nc[nH]c1C(=O)N[C@@H](Cc1ccccc1)C(=O)OC(C)(C)C	?	19%	-4%	0%
COC(=O)C1=C(C)N(C)C(=O)NC1c1c(OC)ccc2ccccc12 (stereo not drawn)	1%	14%	.	6%
CN(C(=O)COC(=O)C1CSC2(C)CCC(=O)N12)c1ccccc1 (stereo not drawn)	9%	.	28µM*	4%
SMILES	uPA generation	Sfp inh	ClpP mod	TCR act
O=C(CSc1nc2c([nH]c3ccccc32)c(=O)n1-c1ccccc1)N1CCc2ccccc21	.	.	28µM*	.
CCN(CC)C(=S)NC(=O)c1ccc(F)cc1	2%	1%	.	5%
Cc1ccc(C(=O)Nc2ccc3ccccc3c2)cc1	-16%	8%	.	-3%
COc1cc(-c2nnc(CSc3nnc(Nc4ccc(Oc5ccccc5)cc4)s3)o2)cc(OC)c1OC	2%	14%	25µM*	1%[46.1 µM]
CN(C)c1ccc(NC(=O)C2C3C=CC(C3)C2C(=O)O)cc1 (stereo not drawn)	-19%	50µM*	0%	13%
O=c1cccccc1NCc1ccccc1	1%	22µM*	-3%	-13%
Cc1nc2c(-c3ccccc3)c(C)[nH]n2c(=O)c1Cc1ccccc1	-5%	16%	.	-3%
C=CCn1c(SCCC(=O)O)nnc1-c1cccs1	-7%	-4%	28µM*	1%[46.1 µM]
CC1(C)Cc2c(cnn2-c2ccccc2)C(=O)/C1=N\NC(=O)c1ccccc1N	-4%	18%	1%	-3%
CCn1c(CC(=O)Nc2ccc(C)cc2)nnc1SCC(=O)N1CCOCC1	3%	17%	1%	8%
CC(C)CNC(=O)COC(=O)c1c2c(nc3ccccc13)/C(=C/c1cccs1)CC2	3%	45µM*	-1%	6%[46.1 µM]
Oc1ccc(N2CCN(CC(O)c3ccccc3)CC2)cc1 (stereo not drawn)	-10%	50µM*	.	-1%
C=CCN1C=CC=C/C1=C1\SC(=S)N(C)C1=O	0%	?	.	2%
COCc1cc(Sc2ccc(Cl)cc2)nc(C)n1	-3%	17%	-1%	-1%
COc1ccc(CCCc2nnc(SCC(=O)Nc3ccc(Cl)cc3)o2)cc1	.	.	-6%	.
Cn1c(=S)[nH]c(=O)c2ncc(=O)[nH]c21	9%	71µM*	.	3%
COc1ccc(CN2CCN(Cc3cccc(Oc4ccccc4)c3)CC2)c(OC)c1OC	-11%	?	0%	1%
Cc1cc(C)cc(Nc2ccc(C(=O)O)cc2N)c1	4%	-11%	28µM*	-4%[46.1 µM]
CC1(C)CC(=O)C(=Cc2cn(CCC#N)nc2-c2ccc(F)cc2)C(=O)C1	-8%	56µM*	-2%	8%[46.1 µM]
S=c1[nH]nc(-c2cc(-c3ccccc3)n[nH]2)n1/N=C/c1ccccc1	-4%	-11%	3%	2%
Cc1ccc(NC(=O)CN2C(=O)CSc3ccc(S(=O)(=O)N4CCCC4)cc32)cc1F	.	.	1%	.
c1ccc(COc2ccc(-c3sc(Nc4ccccc4)n[n+]3-c3ccccc3)cc2)cc1	.	56µM*	.	.
COc1cc(-c2ccc(N=Nc3ccc4c(S(=O)(=O)O)cc(S(=O)(=O)O)c(N)c4c3O)c(OC)c2)ccc1N=Nc1ccc2c(S(=O)(=O)O)cc(S(=O)(=O)O)c(N)c2c1O	.	4µM*	.	.
COc1ccc(C)cc1Nc1n[n+](-c2ccccc2)c(-c2ccc(N(C)C)cc2)s1	?	20µM*	10%	5%
Cc1ccc(C2C(C#N)=C(N)OC3=C2C(=O)CCC3)s1 (stereo not drawn)	-6%	22%	.	.
SMILES	uPA generation	Sfp inh	ClpP mod	TCR act
Cc1cccnc1CN1CCN(Cc2nc(C(c3ccccc3)c3ccccc3)no2)CC1	1%	18%	-3%	3%
CCOc1ccc(S(=O)(=O)N(C)CC(=O)NCc2ccco2)cc1	-2%	10%	.	-5%
COc1ccc(NC(=O)Cc2ccc(Cl)c(Cl)c2)cn1	17%	8%	-1%	3%
CCC(C)(C)n1nnnc1C(c1cc2cc(C)cc(C)c2[nH]c1=O)N1CCN(Cc2ccc3c(c2)OCO3)CC1 (stereo not drawn)	-1%	63µM*	?	-1%
Cc1ccc(C(=O)O)cc1NC(=S)NC(=O)c1ccc(-c2ccc(Cl)cc2)o1	-1%	50µM*	4%	7%
N#Cc1c(NC(=O)c2cccnc2)sc2c1CCC2	-4%	6%	2%	-16%
CCOc1cc(/C=C2\C(=O)N(c3ccc(C(N)=O)cc3)N=C2C)ccc1OC(=O)c1cccs1	-1%	56µM*	-1%	6%
